This passage reports Potency and activity change, negative = cytotoxicity results from PubChem BioAssay (NCATS).

Inconclusive results are not listed. Where a call stands in place of a potency, no number is given. Unmarked numbers belong to inactive results. Activity calls are given as the source filed them. Calls follow the shape of the dose curve; as a rule, active = well fitted cell-killing curve with a large enough effect; inconclusive = small, poorly fitted or top-dose-only effect; inactive = flat fitted curve, though single readings scatter. Bridge positions count the residues as written; N and C are the ends. Square brackets hold non-standard residues; d marks the D form. Side chains are listed from the residue outwards. Peptide text beside a SMILES is read from it. * marks the point of attachment. Phg(4-OMe) = COc1ccc([C@H](N)C(=O)O)cc1; d(aIle) = CC[C@H](C)[C@@H](N)C(=O)O; d(aThr) = C[C@@H](O)[C@@H](N)C(=O)O; NMeF = CN[C@@H](Cc1ccccc1)C(=O)O; Isobutyryl = CC(C)C(=O)*

The first assay can be described thus: U-118MG Cancer Cell Toxicity qHTS against the NCATS CANVASS Library (AID 1347351). The note with it: U-118MG viability, CellTiter-Glo luminescence, 72 h; series mostly up to 38.3 µM. In outline: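 Viability was assessed by adding CellTiter-Glo reagent to treated cultures and reading luminescence after 15min at room temperature. Treatment lasted 72 h at 37 degrees C/5% CO2, using an 11-point series on 1000 cells/well.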
For orientation: Quantitative high-throughput screening tests each substance at several concentrations.
For `C/C(=C\CC[C@@H](C)[C@H]1CC[C@]2(C)C3=CCC4C(C)(C)[C@@H](O)C[C@@H](O)[C@]4(C)C3[C@H](O)C[C@@]12C)CO` (stereo partly drawn), the Potency entry was “inactive”. On to `COC12OC1(C13OC1(OC)C(=O)c1cc4cc(C)oc(=O)c4c(O)c1C3O)C(O)c1c(cc3cc(C)oc(=O)c3c1O)C2=O` (stereo not drawn), for which the Potency entry was “inactive”. On to `CO[C@H]1[C@@H](OC(=O)/C(C)=C\[C@@H]2O[C@@H]2[C@H]2O[C@H]2C)[C@H](O)[C@H](OCC23C[C@@H]4[C@H](C)CC[C@H]4C4(C=O)CC2C=C(C(C)C)C34C(=O)O)O[C@@H]1C` (stereo partly drawn), for which the Potency entry was “inactive”.

The next assay is described as follows: COV-362 Cancer Cell Toxicity qHTS against the NCATS CANVASS Library (AID 1347352). Also: potency is read from the fitted curve at half-maximal effect. The note with it: COV-362 viability, CellTiter-Glo luminescence, 72 h; series mostly up to 38.3 µM. The procedure, abridged:
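Cells at 1000/well were given compound 4 h after plating in an 11-point series. Viability was read by CellTiter-Glo luminescence after 72 h at 37 degrees C.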
In the case of `CC(C)=CCC[C@]12c3cc4c(cc3CC[C@@]1(C)[C@H](C)CC[C@@H]2O)[nH]c1ccccc14`, the Potency entry is “inactive”. On to `C=C1CC[C@@H](Br)C(C)(C)[C@]12CC=C(C)C(=O)C2`, for which the Potency entry is “inactive”. Same read-out and setting: to `C=CC(CCCCC)C1C(=O)NC(=O)C1C(=O)C1C(/C=C/C)C=CC2CC(C(=O)O)CC(C)C21` (stereo not drawn) belongs “inactive”.

Regarding `COc1cc(/C=C/C(=O)OC[C@@H](Cc2ccc(O)c(OC)c2)[C@@H](COC(=O)/C=C/c2ccc(O)c(OC)c2)Cc2ccc(O)c(OC)c2)ccc1O`, the Potency was 18.8 µM (active). As for `C=C1CC[C@@H](O[C@H]2C[C@@](O)([C@H](C)NC(=O)c3[nH]c(C)c(Cl)c3Cl)[C@H](O)[C@@H](C)O2)[C@@H]2C=C[C@H](C)C(/C(O)=C3/C(=O)[C@H](C(C)C)N([C@@H]4O[C@H](C)[C@H](OC(N)=O)[C@H](OC(C)=O)[C@@H]4OC)C3=O)[C@@H]12` (stereo partly drawn), the Potency entry is “inactive”. As to `CC[C@H](C)[C@H]1NC(=O)[C@@H](NC(=O)C(C)C)[C@@H](C)OC(=O)[C@H](COC(=O)CNC(C)=O)NC(=O)[C@@H]([C@@H](C)O)NC(=O)[C@H](Cc2ccccc2)N(C)C(=O)[C@H](c2ccc(OC)cc2)NC1=O` (Isobutyryl-T[d(aIle)][Phg(4-OMe)][NMeF][d(aThr)]S([Gly-Ac]); ester 1-C), the Potency entry was “inactive”.

Turning to `C=C(C)CC[C@H](Cc1c(O)cc(O)c2c1O[C@H](c1ccc(O)cc1)CC2=O)C(=C)C`, the Potency entry was “inactive”. Take `COc1c(O)cc2c(c1O)C(=O)c1c(coc1C)C2=O`: the Potency result is “inactive”.

For `C[C@]12CC[C@]3(C1)[C@H](CC2=O)C[C@@H](OC(=O)c1ccccc1)[C@H]1[C@](C)(C(=O)O)CCC[C@@]13C`, the Potency entry is “inactive”. For `C=C[C@](Cl)(CBr)CCC=C(C)C`, the Potency entry is “inactive”. Regarding `CC(=O)O[C@H]1c2ccccc2-c2c3c(cc4c2[C@@H]1N(C(C)=O)CC4)OCO3`, the Potency entry was “inactive”. With `C=CC(CCCCC)C1C(=O)NC(=O)C1C(=O)C1C2C(C)CC(C(=O)O)CC2CC1(O)C(=O)/C=C/C` (stereo not drawn), the Potency entry is “inactive”. Take `C[C@]12CCC[C@](C)(C(=O)O)[C@@H]1CC[C@@]1(C)c3cocc3CC[C@H]21`: the Potency entry is “inactive”. As to `COc1cc(C2OCC3C(c4ccc(O)c(OC)c4)OCC23)ccc1O` (stereo not drawn), the activity change, negative = cytotoxicity was -3.45% [at 7.64 µM].

`C[n+]1cc2cc(C(N)=O)[nH]c3c(=N)c(Cl)c(N)c1c23`: the Potency entry is “inactive”. Turning to `COc1cc2c(c(O)c1O)C(=O)c1c(coc1C)C2=O`, the Potency was 13.3 µM (active). In the case of `CCC(=O)N[C@@H](C[C@H](C)C(Cl)(Cl)Cl)C(=O)N1C(=O)C=C(OC)[C@@H]1CC(C)C`, the Potency entry was “inactive”.

For the molecule `O=c1cc(-c2ccc(O)c(O)c2)oc2cc(O[C@@H]3O[C@H](CO)[C@@H](O)[C@H](O)[C@H]3O)cc(O)c12`, the Potency result is “inactive”. On the same count and under the same terms, as for `C/C1=C/[C@@H](C)[C@H](O)[C@@H](O)/C=C/CC/C=C/C(=O)O[C@@H]1[C@H](C)C(=O)CCCC1CC(=O)NC(=O)C1`, the entry is “inactive”; as for `CN1CC[C@]2(c3cccc4c3N[C@H]3N(C)CC[C@@]43[C@]34CCN(C)[C@H]3Nc3ccccc34)c3ccccc3N[C@H]12`, 14.9 µM (active); as for `CC(=O)Oc1cc2c(c(OC(C)=O)c1C1CCc3cc(Cl)c(Cl)n31)C(=O)n1c-2cc(Cl)c1Cl` (stereo not drawn), 9.41 µM (active). For the molecule `COc1cc2c(cc1OC)[C@@H](c1ccc3c(c1)OCO3)C(C)C(C)C2=O` (stereo partly drawn), the Potency entry is “inactive”. Regarding `C/C=C(/C)c1c(Cl)c(O)c(C)c2c1Oc1c(Cl)c(O)c(Cl)c(C)c1C(=O)O2`, the Potency entry was “inactive”. `CC(C)C[C@@H]1c2c(O)c(C=O)c(O)c(C=O)c2O[C@]2(C)C=C[C@@H](C(C)C)C[C@H]12`: the Potency entry was “inactive”. On the same count and under the same terms, as for `C/C=C(/C)c1cc(O)c(C)c2c1Oc1cc(O)cc(C)c1C(=O)O2`, the entry is “inactive”; as for `CC(C)[C@]12CC[C@@]3(C)[C@H](C)CC[C@H](O)[C@@]3(CC1)c1cc3c(cc12)[nH]c1ccccc13`, “inactive”; as for `C[C@H]1C=C[C@H]2CCCC[C@@H]2[C@H]1C(=O)[C@H]1CC2=C(C(=O)O)CCN2C1=O`, “inactive”. For the molecule `C/C=C(/C)c1c(Cl)c(OC)c(C)c2c1Oc1c(Cl)c(O)c(Cl)c(C)c1C(=O)O2`, the Potency result was “inactive”. For the molecule `COC12OC1(C13OC1(OC)C(=O)c1cc4cc(C)oc(=O)c4c(O)c1C3O)C(O)c1c(cc3cc(C)oc(=O)c3c1O)C2=O` (stereo not drawn), the Potency result is “inactive”. `CO[C@H]1[C@@H](OC(=O)/C(C)=C\[C@@H]2O[C@@H]2[C@H]2O[C@H]2C)[C@H](O)[C@H](OCC23C[C@@H]4[C@H](C)CC[C@H]4C4(C=O)CC2C=C(C(C)C)C34C(=O)O)O[C@@H]1C` (stereo partly drawn): the Potency entry is “inactive”.
